Compounds without any hit were thinned out: in the full panel of roughly 79,000, 15% have a hit. Values without a mark were called inactive. Activity calls are given as the source filed them. Rule as the data show it: active = growth inhibition above about 70%; inactive = the rest.
How the values were obtained:
[1] = NCI Yeast Anticancer Drug Screen. Data for the rad50 strain (AID 155);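 also: 0% = growth of vehicle-only cultures of the same strain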; details: S. cerevisiae rad50 strain growth inhibition, active compounds read high
Method in brief: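 Readout: growth inhibition relative to vehicle-treated cultures. Compound exposure was carried out in a genetically defined yeast strain deficient in DNA damage repair.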

[2] = NCI Yeast Anticancer Drug Screen. Data for the mec2-1 strain (AID 157); details: S. cerevisiae mec2-1 strain, active compounds read high
Method in brief: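 Strain: mec2-1 (DNA repair/cell cycle alteration). Compound exposure, then growth measured; inhibition expressed relative to vehicle.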

[3] = NCI Yeast Anticancer Drug Screen. Data for the sgs1 mgt1 strain (AID 161);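 also: 0% = growth of cultures given vehicle only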; details: S. cerevisiae sgs1 mgt1 strain, active compounds read high
Method in brief: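 Read-out: growth inhibition vs vehicle controls. Cells: mutant yeast strain deficient in DNA damage repair.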

[4] = NCI Yeast Anticancer Drug Screen. Data for the cln2 rad14 strain (AID 165);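 also: 0% = growth equal to vehicle treated cultures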; details: S. cerevisiae cln2 rad14 strain, active compounds read high
Method in brief: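 Compounds are applied to the cln2 rad14 yeast strain, and growth is then compared with that of vehicle-treated cultures to give inhibition.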

[5] = NCI Yeast Anticancer Drug Screen. Data for the bub3 strain (AID 167); details: S. cerevisiae bub3 mutant strain, active compounds read high
Method in brief: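 Readout: yeast growth inhibition, expressed relative to vehicle-only wells. The test organism is a mutant strain from a panel with lesions in DNA repair or checkpoint genes.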

[6] = NCI Yeast Anticancer Drug Screen. Data for the mlh1 rad18 strain (AID 175); details: S. cerevisiae mlh1 rad18 strain growth inhibition, active compounds read high
Method in brief: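 Read-out is yeast growth inhibition, calculated against vehicle-only controls. The compound was applied to a strain engineered with DNA damage repair alterations.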

[7] = at 5.0 µM (retest, dose inferred, filed as 0.5)
[8] = at 50.0 µM (retest, dose inferred, filed as 5.0)

Structure (SMILES) | growth inhibition [1, 7] | growth inhibition [1, 8] | growth inhibition ([1]; at 50.0 µM) | growth inhibition [2, 7] | growth inhibition [2, 8] | growth inhibition ([2]; at 50.0 µM) | growth inhibition [3, 7] | growth inhibition [3, 8] | growth inhibition ([3]; at 50.0 µM) | growth inhibition [4, 7] | growth inhibition [4, 8] | growth inhibition ([4]; at 50.0 µM) | growth inhibition [5, 7] | growth inhibition [5, 8] | growth inhibition ([5]; at 50.0 µM) | growth inhibition [6, 7] | growth inhibition [6, 8] | growth inhibition ([6]; at 50.0 µM)
COc1ccccc1/C=C1\Sc2scc(-c3ccc(O)c(O)c3)[n+]2C1=O | -5% | 99% (active) | 98.9% (active) | -8% | 99% (active) | 98.9% (active) | -11% | 99% (active) | 99.3% (active) | -7% | 99% (active) | 97.2% (active) | -14% | 99% (active) | 98.8% (active) | 7% | 99% (active) | 99% (active)
CCC(=O)C(=O)CC1CC(c2ccco2)=Nc2ccccc2S1 (configuration not stated) | 9% | 97% (active) | -0.45% | 13% | 98% (active) | 5.65% | 28% | 94% (active) | 22.6% | 6% | 97% (active) | -24.4% | 14% | 96% (active) | 6.35% | 14% | 98% (active) | 18.5%
Cc1nc(N)sc1N=Nc1ccccc1Br | -20% | 89% (active) | 88% (active) | -11% | 97% (active) | 94.2% (active) | 0% | 93% (active) | 92.1% (active) | -5% | 62% | 91.3% (active) | -1% | 91% (active) | 95.8% (active) | 34% | 96% (active) | 95.8% (active)
CC(C)C(=O)c1ccc([N+](=O)[O-])o1 | 2% | 97% (active) | 98.8% (active) | 11% | 97% (active) | 99% (active) | 8% | 96% (active) | 97.7% (active) | -3% | 99% (active) | 97.3% (active) | 1% | 97% (active) | 99.1% (active) | 6% | 98% (active) | 98.5% (active)
COc1ccc(C(=O)C(CN2CCOCC2)CN2CCOCC2)cc1 | 11% | -10% | 96.2% (active) | 20% | -6% | 97.2% (active) | 23% | -6% | 97.7% (active) | 11% | -11% | 92.3% (active) | 10% | -5% | 95.7% (active) | 18% | -2% | 97.2% (active)
O=C(O)c1ccccc1N=N/C(=N\Nc1cc(S(=O)(=O)O)ccc1O)c1ccccc1 | -7% | 85% (active) | 48.4% | -5% | 49% | 20.5% | -3% | 95% (active) | 46.5% | -3% | 47% | -32% | 1% | 97% (active) | 38.8% | -4% | 74% (active) | 44.5%
O=c1[nH]c2c([N+](=O)[O-])cc(Cl)cc2nc1/C=C(\O)c1ccco1 | 17% | 74% (active) | 72.7% (active) | -5% | 44% | 56.1% | 1% | 54% | 84.2% (active) | -1% | 62% | 59% | 4% | 66% | 32.6% | -4% | 70% (active) | 80% (active)
CC1=C(C(=O)Nc2ccccc2C)C(c2ccccc2F)C(C(=O)Nc2ccccc2C)=C(C)N1 | 1% | 6% | 29.6% | 3% | 8% | 41.9% | -2% | 6% | 6.6% | -2% | -6% | -23.1% | 1% | 2% | 20.2% | 1% | 8% | 47.7%
CC(=O)Oc1c2ccccc2c(C)c2c1ccc1ccccc12 | 65% | 93% (active) | 96% (active) | 84% (active) | 92% (active) | 95% (active) | 89% (active) | 93% (active) | 96% (active) | 49% | 92% (active) | 94.2% (active) | 37% | 93% (active) | 96.7% (active) | 91% (active) | 90% (active) | 91.8% (active)
CC(C)C(OC(=O)c1ccc(NCC2=CC(=O)C=CC2=O)cc1)C(C)C | 22% | 37% | 17% | 15% | 40% | 11.3% | 23% | 53% | 73% (active) | 21% | 32% | 73.8% (active) | 27% | 61% | 70.5% (active) | 17% | 44% | -10.4%
O=C(COC(=O)c1ccc(O)cc1)c1ccc(-c2ccccc2)cc1 | -16% | -13% | 21.7% | -4% | 11% | 25.4% | -1% | 12% | 19.9% | 22% | -45% | 28.1% | 6% | -20% | 17.6% | -5% | 24% | 19.9%
O=[N+]([O-])/C=C\c1csc2ccccc12 | 94% (active) | 99% (active) | 99.2% (active) | 96% (active) | 98% (active) | 99.6% (active) | 97% (active) | 99% (active) | 99.5% (active) | 81% (active) | 99% (active) | 99.3% (active) | 92% (active) | 99% (active) | 99.3% (active) | 92% (active) | 99% (active) | 99.3% (active)
Cc1cc(Cl)c(C(C)C)cc1O | 17% | 62% | 53.2% | -4% | 61% | 48.2% | 3% | 55% | 48.6% | 2% | 51% | 45% | 7% | 55% | 24.4% | 8% | 58% | 63.4%
Nc1ccc2c(c1)[nH]c(=O)c1cc(Cl)c(Cl)cc12 | 87% (active) | 94% (active) | 96.3% (active) | 27% | 60% | 40.4% | 49% | 70% (active) | 78.2% (active) | 63% | 77% (active) | 13.1% | -1% | 84% (active) | 9.65% | 53% | 85% (active) | 92.9% (active)
CN1CCN(CC(C(=O)O)(c2ccccc2)c2ccccc2)CC1 | -1% | 2% | -1.85% | 3% | -5% | 5.05% | -3% | 0% | -16.6% | 4% | -1% | 14.2% | 0% | -5% | 59.5% | -1% | -4% | -13.2%
N#CC(C#N)=C1C(Br)=CCc2ccccc21 | 100% (active) | 99% (active) | 99.2% (active) | 100% (active) | 100% (active) | 99.3% (active) | 100% (active) | 99% (active) | 99.2% (active) | 100% (active) | 99% (active) | 97.5% (active) | 100% (active) | 99% (active) | 99.2% (active) | 100% (active) | 99% (active) | 99.2% (active)
CCCCC(Cc1ccccc1)(C(=O)O)c1ccccc1 (configuration not stated) | 11% | 98% (active) | 99% (active) | 18% | 98% (active) | 98.2% (active) | 16% | 99% (active) | 98.9% (active) | 31% | 99% (active) | 98% (active) | 3% | 97% (active) | 96% (active) | 14% | 99% (active) | 98.8% (active)
CC(=O)OC(OC(C)=O)c1ccc([N+](=O)[O-])s1 | -77% | 100% (active) | 99.4% (active) | -18% | 100% (active) | 99.4% (active) | 10% | 100% (active) | 99.5% (active) | 1% | 99% (active) | 99.1% (active) | -7% | 100% (active) | 99.5% (active) | 19% | 100% (active) | 99.5% (active)
O=C(CCCCN1CCN2c3ccccc3CCC2C1)c1ccccc1 (configuration not stated) | -3% | 51% | 90.4% (active) | 2% | 53% | 70.9% (active) | 15% | 80% (active) | 94.4% (active) | -2% | 39% | 58.8% | 1% | 37% | 53.8% | 38% | 83% (active) | 68.9%

— PubChem BioAssay (NCI)
